# Shown are actives, neighbours in structure and some others; about 20% of the full set was active somewhere.
# Pf growth 96h = Primary qHTS for delayed death inhibitors of the malarial parasite plastid, 96 hour incubation. P. falciparum luciferase reporter growth, 96 h. 320,000 tested, 6.9% active. Potency, µM (highest dose often 28.7 µM), without a hit: at the top dose activity change, negative = inhibition, hits mostly inhibitors; also: potency is read from the fitted curve at half-maximal effect; % is scaled to controls: 0 for no effect and ±100 for the full control effect
#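 96 h incubation, 37 C, 5% CO2, of luciferase-reporter P. falciparum-infected RBCs (2% hematocrit, 0.05% parasitemia final) with test compounds; endpoint luminescence.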
# Shiga toxin inh = A qHTS for Small Molecule Inhibitors of Shiga Toxin. Vero cells, Shiga toxin protein synthesis inhibition reporter. inhibition, % at 38.7 µM. 290,000 tested, 9.2% active; in the data active = inhibition mostly above about 28%, no sharp cut-off; inactive = mostly below about 43%; also: 0% is about no effect
# CHX counter = Cycloheximide Counterscreen for Small Molecule Inhibitors of Shiga Toxin; max response, %; 300,000 tested, 12% active; cell reporter, cycloheximide protein synthesis inhibition counterscreen; in the data active = max response mostly above about 13%, no sharp cut-off; inactive = mostly below about 14%; also: read at 38.3 µM for the half of the compounds with a filed dose; 0% is about no effect
# HCMV antiviral = qHTS Assay for inhibitors of the human cytomegalovirus (HCMV); AID 1259415, 2018; HFF cells, HCMV-luciferase reporter, 72 h; hits give low values; 410,000 tested, 4.5% active; activity change, negative = inhibition, % at 57.5 µM; in the data active = activity change below about -60%; inconclusive = no clear call, values can overlap the other calls; inactive = above about -39%; also: % is scaled to controls: 0 for no effect and ±100 for the full control effect
#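 Steps: HFFs plated, 16 h 37C; compounds added; HCMV-luciferase added to MOI 1 PFU/cell; 72 h 37C; OneGlo reagent, 5 min room temperature; luminescence read, normalized to controls.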
# Pf growth 48h = Primary qHTS for delayed death inhibitors of the malarial parasite plastid, 48 hour incubation | P. falciparum luciferase growth in erythrocytes, 48 h | AID 504832, 2011 | 310,000 tested, 5.9% active | Potency, µM (series often up to 28.7 µM), inactives show at the top dose activity change, negative = inhibition, usual class: inhibitors; also: potency is read from the fitted curve at half-maximal effect; % is scaled to controls: 0 for no effect and ±100 for the full control effect
#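 In quantitative HTS format, infected erythrocytes bearing luciferase-reporter parasites were treated for a single generation at 37 C. Luminescence after adding detection reagent served as the growth measure.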
# Starred values were filed as active, the others as inactive; ? = inconclusive; / = not tested or not shown; + = active, no number; ! = a repeat was not active; [ ] = remark or other dose. Unless noted, calls follow the shape of the dose curve; as a rule, active = well fitted inhibition curve with a large enough effect; inconclusive = small, poorly fitted or top-dose-only effect, or another doubt; inactive = no such curve, though single readings can be large or run the other way.
SMILES,Pf growth 96h,Shiga toxin inh,CHX counter,HCMV antiviral,Pf growth 48h
COc1ccc(CCNC(=O)C(=O)NCC2OCCN2S(=O)(=O)c2ccc(Cl)cc2)cc1OC (configuration not stated),29.8%,-1.3,-1.5,-32.8,?
Cc1cccc(C(=O)Nc2ccc(C(=O)N3CCCCC3C)cc2)c1 (configuration not stated),-14.9%,29.5,23.6*,-26.7,?
O=C(N/N=C1\CC(c2ccccc2)Oc2ccccc21)c1cccnc1 (configuration not stated),19.1%,7.1,6.3,-83.1*,?
Nc1nc(Nc2ccccc2Br)nc(C(F)(F)F)n1,10.4µM*,24.3,11.7,45.7,46.7%
O=C(N/N=C/c1c(O)ccc2ccccc12)c1cccc(C(F)(F)F)c1,2.62µM*,-10.8,-4.8,-105.0*,3.7µM*
Cc1ccc(C(=O)NC(c2ccccc2)C(Cl)Cl)cc1 (configuration not stated),?,49.5,15.2*,?,-0.2%
O=c1c2ccccc2[nH]c2ccc(O)cc12,?,15.6,2.9,12.1,-10.2%
O=C(CN1CCCc2ccccc21)N1CCc2ccccc21,-10.8%,48.3*,27.7*,4.4,?
COC(=O)[C@H](CCSC)NC(=O)Cn1cnc(C(=O)Nc2ccc(C)c(C)c2)n1,/,/,/,65.1,/
CC1=NOC2(C1)N(C)c1ccccc1C2(C)C (configuration not stated),0.0%,24.4,11.6,4.7,39.3%
O=C(CN1C(=O)COc2ccc(S(=O)(=O)N3CCCC3)cc21)N1CCN(c2ccc(Cl)cc2)CC1,/,/,/,-16.4,/
FC(F)(F)c1cc(-c2ccccc2)nc(N2CCCCCC2)n1,16.5%,-3.0,-0.4,-20.8,12.9%
CC(C)CNC(=S)NC(=O)c1ccc(F)cc1,15.2%,118.2*,61.7*,-27.7,81.0%
O=C1CCCC/C1=C\Nc1ccc(Cl)cn1,/,60.7*,27.4*,-22.9,-13.2%
Cc1ccc(NC(=O)/C=C/c2ccccc2)c(Br)c1,/,/,/,48.1,/
COc1ccc(OC)c(Nc2nc(N)nc(CCl)n2)c1,?,20.4,-1.0,-99.1*,?
Cc1ccccc1CSCC(=O)N1CCN(c2ccccc2)CC1,7.2%,70.3*,23.1*,-29.9,28.5%
COc1ccc(N=Nc2cnc(C)nc2-c2ccccc2)cc1,?,22.1,7.7,21.8,?
CCOc1nc2ccccc2cc1C=O,134.1%,27.1,2.6,-72.9*,5.4%
CCN1CCn2c3c(c4cc(Cl)ccc42)CCCC31 (configuration not stated),1.5%,-12.6,0.4,38.0,?
COc1ccc2c(c1OC)C(=O)N(c1ccc(OCc3ccccc3)cc1)C2=O,-8.6%,-7.5,-2.9,-0.7,14.3%[0.00184 µM]
CC1CCc2[nH]c3ccc(C(=O)N(C)CC(=O)Nc4ccc(F)cc4)cc3c2C1 (configuration not stated),23.8%,23.0,-0.6,-22.6,1.4%
O=C(Nc1cc([N+](=O)[O-])ccc1F)c1ccc2c(c1)OCCO2,?,56.3*,27.7*,7.1,30.5%
CC(C)CC1NC(=O)N(CC(=O)NC2CCCc3ccccc32)C1=O (configuration not stated),12.4%,2.0,-2.7,0.0,-17.8%
CC(=O)Nc1ccc(S(=O)(=O)NNc2ccc([N+](=O)[O-])cc2)cc1,?,-2.1,-2.0,9.7,22.9%
SMILES,Pf growth 96h,Shiga toxin inh,CHX counter,HCMV antiviral,Pf growth 48h
O=C(c1ccc(OC2CCN(Cc3ccccn3)CC2)cc1)N1CCCC(O)C1 (configuration not stated),?,1.5,-2.7,0.3,13.9%
COc1ccc(CNC(=O)c2ccc(-c3ccccc3)cc2)cc1,51.8%,79.3*,45.1*,60.2,11.5%
Cc1cc(C)c2nc(N3CCCC(C(=O)NCc4ccccc4F)C3)sc2c1 (configuration not stated),/,/,/,3.9,/
CCCCCOc1ccc(Cn2ccnc2)cc1[N+](=O)[O-],?,63.9*,12.7,?,?
Cc1ccc(NC(=O)c2cnn(-c3ccccc3)c2C)c(C)c1,140.4%,23.3,38.2*,23.4,97.2%
CC(C)NC(=O)c1cccc2c1-c1ccccc1C2=O,29.3%,-3.1,-4.1,-2.6,/
O=C(Nc1ccc(CN2CCOCC2)cc1)c1ccc(-c2ccc(Br)cc2)o1,9.0%,-6.2,-0.8,?,1.85µM*
COc1ccccc1OCc1nc(-c2ccc([N+](=O)[O-])cc2)no1,?,39.2*,24.5*,24.4,52.2%
O=C1CCC(=O)N1OCCCCOc1ccccc1,8.7%,13.2,11.8*,39.2,-8.5%
O=C(N=C1SCC(=O)N1c1ccccc1)c1ccco1,72.6%,47.2,31.1*,11.5,/
O=C(Nc1ccccc1)Nc1cccc(C(F)(F)F)c1,63.0%,80.2*,29.8*,-34.0,?
C[C@H]1CC[C@]2(O[C@H](CCO)C[C@H](O)[C@H]2O)O1,/,/,/,-9.1,/
COc1ccc(C(CNC(=O)CCNS(=O)(=O)c2ccccc2C(F)(F)F)N2CCOCC2)cc1 (configuration not stated),/,/,/,-13.0,/
COc1ccc(N(CC(=O)NCc2ccc(C)cc2)S(=O)(=O)c2c(C)[nH]c(=O)[nH]c2=O)cc1,4.65µM*,-7.9,-4.8,+!,24.9%
CC(=O)c1ccc(N2CCN(C(=O)C3CCN(S(=O)(=O)c4cn(C)cn4)CC3)CC2)cc1,/,/,/,-27.5,/
CC(=O)c1ccccc1NC(C(=O)Nc1c(C)cccc1C)C1CCCC1 (configuration not stated),/,/,/,-5.4,/
Cc1ccc(-n2cc(CNCCCn3ccnc3C)c(-c3ccc(F)cc3)n2)cc1,22.7%,3.8,2.4,-81.7*,2.33µM*
CN1N=C(C(=O)N2CCc3c([nH]c4ccccc34)C2c2c(F)cccc2Cl)CCC1=O (configuration not stated),?,43.1,17.4,110.2,?
C=CCn1c(=O)c2ccccc2n2c(SCC(C)=O)nnc12,26.8%,-15.6,-1.3,15.3,28.6%
Nn1c(SCc2ccc(C(=O)O)cc2)nnc1-c1ccc(Cl)cc1Cl,29.0%,-5.3,-2.1,?,25.9%
Cn1c(=O)[nH]c(=O)c2c1nc(N1CCc3ccccc3C1)n2CCSc1nc2ccccc2s1,57.4%,0.7,-1.1,-16.6,5.22µM*
Nc1ccc(N=Nc2ccccc2O)c(N)c1,/,/,/,78.6,/
O=C(CC(Nc1ccccc1Cl)C(=O)O)c1ccccc1 (configuration not stated),-10.2%,90.7*,68.2*,?,144.0%
O=C(NC1CCCCCC1)C1c2ccccc2C(=O)N1Cc1ccccc1Cl (configuration not stated),/,/,/,-5.5,/
Cc1cccc(NC(=O)NCCCCc2ccccc2)c1,?,23.4*,9.8,26.6,?
O=Cc1c(OCc2ccccc2)ccc2ccccc12,47.4%,77.9*,46.9*,-6.3,56.2%
CCNC(=O)CSc1nnc(-c2cccs2)o1,1.2%,8.8,10.5,?,8.2%
CCNC(=S)N/N=C(\C)c1ccc2c(c1)OCCO2,28.6%,48.8*,-2.6,-15.1,29.9%
CSc1ccc(CN2CCC(n3nccc3NC(=O)CCCc3ccccc3)CC2)cc1,?,0.6,1.6,-68.3*,-11.8%

# From PubChem BioAssay
